Measured values from PubChem BioAssay AID743311 (Broad Institute, 2014).
Measured potencies and affinities stand elsewhere. The source made the active and inactive calls. The rule behind the calls is not given here.

Test: toxicity to HepG2 liver cells – cell-based, plate reader, dry powder, set 6, cytotoxicity control, dose response (AID 743311)
Conditions: series mostly up to 26 µM

SMILES | outcome
COc1cccc(OCCn2cnc3ccccc32)c1 | inactive
CC(C)c1ccccc1NCCn1c(=S)[nH]c2ccccc21 | inactive
Cc1ccc(C(C)C)c(OCCn2c(=O)[nH]c3ccccc32)c1 | inactive
Cc1cc2ncn(CCOc3ccccc3)c2cc1C | inactive
Cc1cccc(OCCn2c(=S)[nH]c3c(F)cccc32)c1 | inactive
Cc1ccc(OCCn2cnc3cc(C)c(C)cc32)cc1 | inactive
CCSc1nc2ccccc2n1CCOc1ccccc1 | inactive
Cc1ccccc1OCCn1cnc2ccccc21 | inactive
Fc1ccc(OCCn2c(=S)[nH]c3ccccc32)cc1 | inactive
Cc1cccc(OCCn2c(=S)[nH]c3ccc(C(F)(F)F)cc32)c1 | inactive
Clc1ccc(OCCn2cnc3ccccc32)cc1 | inactive
CCc1nc2ccccc2n1CCOc1ccccc1 | inactive
COc1cc(C)ccc1OCCn1cnc2ccccc21 | inactive
Cc1ccc(OCCn2cnc3ccccc32)c(C)c1 | inactive
CSc1nc2ccccc2n1CCOc1ccccc1 | inactive
CS(=O)(=O)c1ccc(OCCn2cnc3ccccc32)cc1 | inactive
Fc1ccc2c(c1)[nH]c(=S)n2CCOc1ccccc1 | inactive
Clc1ccccc1OCCn1cnc2ccccc21 | inactive
CCCCc1nc2ccccc2n1CCOc1ccccc1 | inactive
COCc1nc2ccccc2n1CCOc1ccc(C(C)(C)C)cc1 | inactive
